Records with an inconclusive call do not appear. A number with no mark means an inactive call. Active and inactive are the calls of the source. Calls follow the shape of the dose curve; as a rule, active = well fitted inhibition curve with a large enough effect in the repeat runs; inconclusive = weak or mixed curves, or effect the other way; inactive = no such curve, though single readings can be large or run the other way. Non-standard residues stand in square brackets, D forms with d. Residues, ends and D or L forms follow the SMILES beside them. *: point of attachment. Sta = CC(C)C[C@H](N)[C@@H](O)CC(=O)O; Isovaleryl = CC(C)CC(=O)*
Molecular target: Nuclear receptor subfamily 1 group I member 3 (Homo sapiens) (UniProt Q14994)
Assay: qHTS assay to identify small molecule antagonists of the constitutive androstane receptor (CAR) signaling pathway (AID 1224838);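 also: HepG2 cells stably expressing hCAR with CYP2B6 luciferase reporter stimulated by CITCO; nearly all actives have a fitted effect of over 40% in size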
Conditions: HepG2-CYP2B6-hCAR luciferase, CITCO-stimulated, 24 h; series mostly up to 92.4 µM
Excerpt: U.S. Tox21 Program National Center for Advancing Translational Sciences [NCATS] NIH Chemical Genomics Center [NCGC] U.S. Environmental Protection Agency [EPA] National Institutes of Environmental Health Sciences [NIEHS] National Toxicology Program [NTP] U.S. Food and Drug Administration [FDA] Tox21 Assay Overview: The constitutive androstane receptor (CAR) is a nuclear receptor which regulates multiple drug metabolizing enzymes (DMEs) and transporters. Activating CAR will generally increase the transcription and subsequent translation of CYP2B6 and CYP3A4. These two DMEs represent about 50% of the drug metabolizing potential in the body. When CAR is deactivated, the metabolizing potential in the body will decrease, subsequently increasing the toxicity in the body or lowering the therapeutic potential of a pro-drug. Recently, there have also been studies performed indicating CARs role in energy metabolism and cancer therapy. Therefore, inhibiting CARs activity could have a potential effect on diabetes and cancer. Identifying environmental toxins and compounds which modulate CAR, through the use of the Tox21 10K compound collection, will be an important step in determining the toxicity and potential therapeutic effects these factors will have on the human body.
Tox21 Assay Protocol Summary: A double-stable (hCAR and CYP2B6-2.2kb) transfected cell line, derived from human hepatoma (HepG2) cells, was utilized for the duration of the quantitative high-throughput screens. The HepG2-CYP2B6-hCAR cells suspended in DMEM culture medium supplemented with 10% FBS, 5 ug/mL blasticidin, 0.5 mg/mL geneticin, 100 U/mL penicillin and 100 ug/mL streptomycin were dispensed at 2500 cells/4 uL/well in 1536-well white solid bottom plates using a Multidrop Combi. After the assay plates were incubated at 37 C/5% CO2 for 4 hrs, 23 nL of compounds at 15 concentrations (from 5-48 columns) or positive control (from 1 to 4 columns) were transferred to the assay plates using a Pintool station. One uL of CITCO, was added using a Flying Reagent Dispenser to generate a final concentration of 50 nM CITCO inside each well. After a 24 hr incubation period at 37 C/5% CO2, four uL of ONE-Glo reagent was added into the assay plates using a Flying Reagent Dispenser. After a 30 min incubation period at room temperature, the luminescence intensity in the assay plates was measured using a ViewLux plate reader.
% is scaled to controls: 0 for no effect and ±100 for the full control effect.

Nuclear receptor subfamily 1 group I member 3 (Homo sapiens), sequence (Q14994 whole entry, looked up): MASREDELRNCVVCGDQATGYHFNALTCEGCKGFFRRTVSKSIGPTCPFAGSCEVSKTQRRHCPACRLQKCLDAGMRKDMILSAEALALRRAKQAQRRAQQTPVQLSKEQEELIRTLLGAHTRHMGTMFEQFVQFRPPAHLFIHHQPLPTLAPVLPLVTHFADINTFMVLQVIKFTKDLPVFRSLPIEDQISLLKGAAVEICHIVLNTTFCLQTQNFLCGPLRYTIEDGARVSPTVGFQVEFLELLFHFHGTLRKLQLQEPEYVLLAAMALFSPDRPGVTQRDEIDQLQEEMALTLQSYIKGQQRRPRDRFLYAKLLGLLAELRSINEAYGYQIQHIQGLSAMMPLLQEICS

Structure (SMILES) | outcome | activity, negative = inhibition
CC1(C)CC(N)CC(C)(C)N1 | inactive | –
NNC(=O)CCCCC(=O)NN | inactive | –
CC(C)=CCC/C(C)=C\C#N | inactive | –
O=C(O)/C=C(\CC(=O)O)C(=O)O | inactive | –
CCCOc1ccc(C(=O)OCCN(CC)CC)cc1N | inactive | –
C/C=C/C(=O)CCCC | inactive | –
CC(C)CC(=O)N[C@H](C(=O)N[C@H](C(=O)N[C@@H](CC(C)C)[C@@H](O)CC(=O)N[C@@H](C)C(=O)N[C@@H](CC(C)C)[C@@H](O)CC(=O)O)C(C)C)C(C)C (Isovaleryl-VV[Sta]A[Sta]-OH) | inactive | –
C/C(=N\O)c1ccc(OCC(=O)N2CCCCC2)cc1 | inactive | –
O=C(O)Cc1c(Cl)ccc(Cl)c1Cl | inactive | –
Cc1cc(C)c(C)c(C)c1 | inactive | –
c1cc2ccc3ccc4ccc5cccc6c(c1)c2c3c4c56 | – | 27.3% [at 3.26 µM]
COC(=O)c1cc(Cl)c(NC(C)=O)cc1OC | inactive | –
Cc1ccccc1OCC(=O)O | inactive | –
O=c1c(O)c(O)c1=O | inactive | –
CN(C)CCCN(C)C | – | -1.01% [at 8.39 µM]
CCCCOCCCC | inactive | –
Cc1nc2ccc(Cl)cc2[nH]1 | inactive | –
CC(CN1CC(=O)NC(=O)C1)N1CC(=O)NC(=O)C1 (stereo not given) | inactive | –
Cc1cc(=O)oc2cc(O[C@@H]3SC[C@@H](O)[C@H](O)[C@H]3O)ccc12 | inactive | –
Cc1cc(N)no1 | inactive | –

Structure (SMILES) | outcome | activity, negative = inhibition
CCOC(=O)CN1CCCC1=O | inactive | –
CCOC(=O)c1ccc(N(C)C)cc1 | inactive | –
CC/C=C\CCOC(=O)c1ccccc1 | inactive | –
O=C(O)CCC(=O)Nc1ccc(S(=O)(=O)Nc2nccs2)cc1 | inactive | –
CCCCCCC(=O)c1ccccc1 | inactive | –
CCOc1ccccc1OCCN[C@H](C)Cc1ccc(OC)c(S(N)(=O)=O)c1 | inactive | –
Cc1ccc(NC(N)=O)cc1 | inactive | –
Cc1ccc2ccccc2n1 | inactive | –
O=S(=O)(O)c1ccc(Cl)cc1 | inactive | –
CCCCS | inactive | –
CCCc1ncc(C(=O)O)s1 | inactive | –
Cc1ccc(OC(=O)CC(C)C)cc1 | inactive | –
CCCc1ccc(O)c(OC)c1 | inactive | –
CN(C)c1ccncc1 | inactive | –
CN(C)CCc1c[nH]c2ccc(CS(=O)(=O)N3CCCC3)cc12 | inactive | –
Cc1cc(C)c(N)c(Cl)c1 | inactive | –
CN(C)CCC[C@@]1(c2ccc(F)cc2)OCc2cc(C#N)ccc21 | inactive | –
CCOC(=O)CC(C(C)=O)C(C)=O | inactive | –
COC(=O)c1ccc(NC(C)=O)cc1OC | inactive | –
CC(C)(C)NCC(O)COc1cccc2c1CCC(=O)N2 (stereo not given) | inactive | –
